PGK inhibitor: qHTS Assay to Find Inhibitors of Phosphoglycerate Kinase | Phosphoglycerate kinase, glycosomal (Trypanosoma brucei brucei), P07378 | PGK/GAPDH coupled, Kinase-Glo luminescence, 60 min | Potency, µM (doses to about 57.5 µM), without a hit: top-dose activity change, negative = inhibition, most hits filed as inhibitors | 0.043% of 380,000 active; further: on the % scale 0 is the no-effect control and ±100 the full control effect; nearly all actives have a fitted effect of over 60% in size
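Luminescent ATP detection (Kinase-Glo Plus) follows a 60-minute room-temperature incubation, with wells lacking PGK as controls. Buffer: 100 mM TEA (pH 7.6), 5 mM MgCl2, 0.01% Tween-20. Coupling enzyme GAPDH (100 nM final) supplies unstable 1,3-BPG in-well.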
USP2a inh: qHTS Assay for Inhibitors of Ubiquitin-specific Protease USP2a Using CHOP2 as the Reporter | 0.01% of 330,000 active | AID 463254, 2010 | USP2 core, Ub-CHOP2 coupled fluorogenic reporter, 485/531 | Potency, µM (series often up to 38.3 µM), without a hit: at the top dose activity change, negative = inhibition, most hits filed as inhibitors | Ubiquitin carboxyl-terminal hydrolase 2 (Homo sapiens), O75604;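 further: plate controls were DMSO wells for no effect and full inhibition by NEM control for full effect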
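Deubiquitinase activity read as fluorescence (485/531 nm) after Ub-CHOP2 cleavage activates the enterokinase reporter on its substrate; USP2 core 10nM, Ub-CHOP2 and substrate 25nM each, 30min compound preincubation then 60min RT; data normalized to NEM, curves fitted.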
RGS4 inhibitor: Inhibitors of Regulator of G Protein Signaling (RGS) 4: qHTS; Regulator of G-protein signaling 4 (Homo sapiens), P49798; Transcreener GDP fluorescence polarization, RGS4-accelerated GTP hydrolysis; Potency, µM (doses to about 114 µM), for inactives: at the top dose activity change, negative = inhibition, hits mostly inhibitors; 0.039% of 390,000 active; further: on the % scale 0 is the no-effect control and ±100 the full control effect; nearly all actives have a fitted effect of over 75% in size
Target sequence (P49798 whole entry, looked up): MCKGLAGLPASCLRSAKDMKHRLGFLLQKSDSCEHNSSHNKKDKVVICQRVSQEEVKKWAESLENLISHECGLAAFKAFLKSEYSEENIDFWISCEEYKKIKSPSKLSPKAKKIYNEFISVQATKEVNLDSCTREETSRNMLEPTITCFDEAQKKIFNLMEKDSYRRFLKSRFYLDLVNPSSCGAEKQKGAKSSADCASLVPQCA
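MLSMR compounds (23 nl, pin-transferred) preincubated 10 min at room temperature with a 500nM (2x) first reagent, then RGS4 at 900nM (2x) plus Transcreener GDP mix added; fluorescence polarization (620/688 nm) read before and after 90 min at 30 °C.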
BCR signal inh: qHTS Assay to Find Inhibitors of Chronic Active B-Cell Receptor Signaling; ABC-DLBCL IkBa-CBG/CBR reporter, luminescence ratio, 4 h; Potency, µM (series often up to 46.1 µM), for the others: at the top dose activity change, negative = inhibition, usual class: inhibitors; 0.05% of 340,000 active; AID 493014, 2011; active means well fitted inhibition curve with a large enough effect in the signal ratio, with a control signal flat, not every such curve was filed as active; inconclusive means small, poorly fitted or top-dose-only effect, or effect the other way, or a change in a side signal; the % refers to the signal ratio;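 further: plate controls were basal doxycycline-induced cells for no effect and cells given 10 µM MG132 for full effect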
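TMD8 human ABC-DLBCL cells with doxycycline-inducible IκBα–green luciferase fusion and unfused red luciferase, in 0.5% FBS medium; compounds up to 46 uM, 4 h at 37C. Green/red luminescence ratio, filter-overlap corrected, fitted to concentration-response curves.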
Tb PFK inh-1: qHTS Assay to Find Inhibitors of T. brucei phosphofructokinase; ATP-dependent 6-phosphofructokinase (Trypanosoma brucei brucei), O15648; Potency, µM (top dose mostly 57.5 µM), inactives show top-dose activity, negative = inhibition, hits mostly inhibitors; T. brucei PFK, ADP-Glo luminescence; 0.17% of 330,000 active;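 further: 0% = uninhibited 1x PFK enzyme wells and -100% = no-enzyme wells; nearly all actives have a fitted effect of over 60% in size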
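ADP-Glo luminescence quantified ADP after 45 min at room temperature, with 1.25 nM T. brucei PFK, 0.1 mM ATP and 0.5 mM fructose-6-phosphate in pH 8.0 TEA buffer. qHTS titrations up to 57 µM; curves classified by quality.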
Tb PFK KinaseGlo: Tb PFK orthogonal confirmatory assay using ATP depletion (Kinase-Glo Plus) as an alternative measure of Tb PFK activity: Hit Validation | shares compounds with Tb PFK inh-1 | Tb PFK enzyme, ATP depletion, Kinase-Glo Plus luminescence | Potency, µM (series often up to 57.5 µM), inactives show top-dose inhibition | 47% of 1,100 active | AID 504636, 2011; calls by dose curve; further: nearly all actives have a fitted effect of over 60% in size
Tb PFK inh-2: Inhibitors of T. brucei phosphofructokinase: Hit Validation; 41% of 1,100 active; AID 504637, 2011; purified T. brucei PFK, ADP-Glo luminescence, 45 min; shares compounds with Tb PFK inh-1; Potency, µM (doses to about 57.5 µM), for inactives: at the top dose activity change, negative = inhibition, most hits filed as inhibitors;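 further: plate controls were full PFK enzyme control for no effect and no enzyme control for full effect; nearly all actives have a fitted effect of over 60% in size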
Active calls of the source: *; i = inactive; ? = inconclusive; nt = no result shown; ! = repeats disagree; [ ] = another dose, or the depositor's remark. An excerpt weighted towards active compounds, which were near 0.25% of everything screened. Unless noted, the call rests on the fitted dose curve; in most records, active means well fitted curve in the direction sought with a large enough effect; inconclusive means small, poorly fitted or top-dose-only effect, or another doubt; inactive means no such curve, though single readings can be large; an effect the other way counts as inactive or inconclusive. Potency means the concentration at half of the fitted maximal effect.

SMILES | PGK inhibitor | USP2a inh | RGS4 inhibitor | BCR signal inh | Tb PFK inh-1 | Tb PFK KinaseGlo | Tb PFK inh-2
Nc1ncnc2c1[nH]c(=S)n2C1OC(CO)C(O)C1O (stereo not drawn) | nt | nt | -19% | nt | nt | nt | nt
COc1ccc(-c2nn(-c3ccccc3)cc2/C=C2/SC(=S)N(CCC(=O)O)C2=O)c(C)c1 | -3% | 1% | -63%[56.9 µM] | 7% | 0% | nt | nt
C=CCSc1nc2sc3c(c2c(=O)n1CC)CCc1ccccc1-3 | -8% | -6% | ? | -1% | 13µM* | 6.7µM* | 11µM*
O=C(O)C(c1ccccc1)N1C(=O)/C(=C\c2ccc(-c3ccc(Br)cc3)o2)SC1=S (stereo not drawn) | 1% | 3% | ? | 2% | 4% | nt | nt
FC(F)(F)C1=Nc2cccc3cccc(c23)N1 | -6% | 10µM* | ? | 9% | 0% | nt | nt
COc1ccc(/C=C/C(=O)Nc2ccccc2C(=O)O)cc1 | 3% | 1% | ? | ? | ? | -31% | ?
O=C(Nc1ccc(OC(=O)c2ccco2)cc1)c1ccco1 | ? | 4% | -2% | 23% | -15% | nt | nt
CC(=C\C(=O)O)/C(=C\c1cccc2ccccc12)C(=O)O | -1% | 0% | -20% | ? | ? | -1% | -1%
COc1cccc(OC)c1-c1nn2c(-c3cc(-c4ccccc4)n[nH]3)nnc2s1 | -12% | ? | ? | 1% | ? | -22% | ?
N#CC(=C(/N)Sc1ccccc1N)/C(C#N)=C(/N)Sc1ccccc1N | nt | nt | i | nt | nt | nt | nt
CCCCC[C@H](O)/C=C/[C@H]1[C@H](O)CC(O)[C@@H]1C/C=C\CCCC(=O)O (stereo partly drawn) | nt | nt | 27µM* | nt | nt | nt | nt
c1cc(Nc2cccc3nccnc23)c2nccnc2c1 | -7% | ? | 2% | ? | 0% | nt | nt
CNC(=S)NNC(=O)CCn1nc(C)c(Br)c1C | i | nt | -6% | nt | nt | nt | nt
CCCCC/C=C\C[C@@H](O)/C=C/C=C\C/C=C\CCCC(=O)O | nt | nt | i | nt | nt | nt | nt
COc1ccc2o/c(=N/NC(=O)c3cccs3)c(C(N)=O)cc2c1 | -11% | 2% | -15% | ? | ? | -31% | ?
Cc1ccc(N2C(=O)NC(=O)/C(=C/c3ccoc3)C2=O)cc1 | 11µM* | 30% | ? | 9% | ? | nt | nt
Cc1c(-c2ccc(Cl)cc2)oc(=O)c2c(N)n(-c3ccccc3)nc12 | -17% | 1% | 4% | -3% | ? | ? | ?
CCOC(=O)N(C)OC(=O)Nc1ccc(Cl)c(Cl)c1 | 5% | -5% | ? | ? | 1.5µM* | 24µM* | ?
CC1(C(=O)O)NCCc2cc(O)c(O)cc21 (stereo not drawn) | nt | nt | i | nt | nt | nt | nt
CC/C=C\C/C=C\C/C=C\C/C=C\C/C=C\C/C=C\CCC(=O)O | nt | nt | -40%[56.9 µM] | nt | nt | nt | nt
COc1ccc(OC)c(Nc2c3ccccc3nc3ccccc23)c1 | 0% | -4% | -31% | ? | -14% | nt | nt
O=C(NCCN1CCOCC1)C1(C(F)(F)F)C/C(=C/CCO)CCCO1 (stereo not drawn) | nt | nt | -20% | nt | nt | nt | nt

Bioassay records: PubChem BioAssay, National Center for Advancing Translational Sciences (NCATS)
